An excerpt weighted towards active compounds, which were near 21% of everything screened.
Pf growth 48h = P. falciparum growth inhibition at 48 hours (one generation); P. falciparum luciferase growth in erythrocytes, 48 h; Potency, µM (series often up to 28.7 µM), for inactives: at the top dose activity change, negative = inhibition, hits mostly inhibitors; 5.9% of 310,000 active; also: potency is read from the fitted curve at half-maximal effect; % is scaled to controls: 0 for no effect and ±100 for the full control effect
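Compounds are pin-transferred into medium, infected erythrocytes (2% hematocrit, 0.1% parasitemia final) are added, and plates sit one parasite generation at 37 C in 5% CO2. Detection reagent is then added and luminescence measured.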
NS1 function inh = inhibitors of influenza NS1 protein function | Potency, µM (highest dose often 46.1 µM), without a hit: at the top dose activity, positive = more growth | 0.4% of 270,000 active | AID 2326; calls by dose curve; also: potency is read from the fitted curve at half-maximal effect; actives are rising curves; nearly all actives have a fitted effect of over 50% in size
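Recovery from NS1-induced slow growth read by OD600 in budding yeast switched to galactose assay medium (pH 6.0, -URA) at 1:100 dilution. Compound 23 nl per well; the matching strain lacking NS1 serves as control.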
Pf growth 96h = P. falciparum growth inhibition at 96 hours; 6.9% of 320,000 active; Potency, µM (series often up to 28.7 µM), for inactives: at the highest dose activity change, negative = inhibition, actives largely listed as inhibitors; P. falciparum luciferase reporter growth, 96 h; also: potency is read from the fitted curve at half-maximal effect; % is scaled to controls: 0 for no effect and ±100 for the full control effect
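Plates of compound plus infected erythrocytes (2% hematocrit, 0.05% parasitemia final) incubate 96 hours, 37 C, 5% CO2. Detection reagent added; reduced luminescence from the parasites' luciferase reporter flags inhibition.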
SARS PLpro yeast = blocks SARS-CoV papain-like protease in a yeast assay | Potency, µM (highest dose often 32.9 µM), inactives show at the top dose activity, positive = growth rescue, most hits filed as activators | S. cerevisiae expressing SARS-CoV PLpro, growth rescue | 0.19% of 330,000 active | AID 485353; calls by dose curve; also: potency is read from the fitted curve at half-maximal effect; 0% is about no effect; nearly all actives have a fitted effect of over 55% in size
CHX counter = counter-screen hit for Shiga toxin inhibitors, cycloheximide | cell reporter, cycloheximide protein synthesis inhibition counterscreen | max response, % | 12% of 300,000 active | AID 2314; in the data active = max response mostly above about 13%, no sharp cut-off; inactive = mostly below about 14%; also: read at 38.3 µM for the half of the compounds with a filed dose; 0% is about no effect
Shiga toxin inh = blocks Shiga toxin action in Vero cells; 9.2% of 290,000 active; Vero cells, Shiga toxin protein synthesis inhibition reporter; inhibition, % at 38.7 µM; in the data active = inhibition mostly above about 28%, no sharp cut-off; inactive = mostly below about 43%; also: 0% is about no effect
The depositor's hits bear a star; ? = inconclusive; . = no result given; + = active, no number; [ ] = another dose, or the depositor's remark. Unless noted, calls follow the shape of the dose curve; as a rule, active = well fitted inhibition curve with a large enough effect; inconclusive = small, poorly fitted or top-dose-only effect, or another doubt; inactive = no such curve, though single readings can be large or run the other way.

SMILES	Pf growth 48h	NS1 function inh	Pf growth 96h	SARS PLpro yeast	CHX counter	Shiga toxin inh
COCCSc1nnc(NC(=O)c2ccc3c(c2)OCO3)s1	32%	-2%	50%	1%	13	17
FC(F)(F)c1ccc(-c2noc(-c3ccccc3)c2I)cc1	.	.	.	.	46*	+
CCN(CC)c1ccc(/C=N/NC(=O)c2ccc(Br)o2)cc1	-11%	-15%	?	-39%	33*	38*
COc1ccc(OC)c(NC(=O)CSc2nnc(Cc3cccn3C)n2-c2ccc(F)cc2)c1	13µM*	-16%	-13%	-11%	-3	21
Cc1occc1-c1nnc(SCC(=O)c2ccc(F)cc2)n1Cc1ccco1	-15%	-2%	.	1%	12*	14
CCOc1ccc(N(CC(=O)N2CCN(c3ccccc3OC)CC2)S(=O)(=O)c2ccc(C)cc2)cc1	?	15%	12µM*	-4%	-3	-6
CCOC(=O)Cc1cc(=O)n2[nH]c(-c3ccc(C)cc3)cc2n1	.	13%	11%	5%[6.58 µM]	-1	14
CCC(=O)NCCCNc1nc2c(C)cccc2cc1C#N	24%	.	3%	-5%	10	-4
COc1ccc(C(=O)C2CCN(C(=O)Nc3ccccc3C)CC2)cc1	9%	13%	?	-6%	-6	-1
COC(CN(C(=O)CCl)C(C(=O)NC1CCCCC1)c1ccc(Cl)cc1)OC (stereo unspecified)	?	3%	2.9µM*	6%	-3	-9
Cc1ccc(C)c(Cn2c(O)c(N=NC(=S)Nc3ccccc3F)c3ccccc32)c1	?	.	11%	1%	9	-6
Cc1coc2c1c(C)cc1oc(=O)c(CC(=O)N[C@@H](CC(C)C)C(=O)O)c(C)c12	25%	6%	0%	0%	-7	19
Cc1oc(C(=O)O)cc1COc1cccc2ccccc12	5%	-53%	2.3µM*	-8%	-2	-4
CC(C(=O)Nc1ccc2c(c1)OCO2)N(C)CC(=O)Nc1ccccc1Cl (stereo unspecified)	.	.	.	-2%	.	.
CC(=O)Nc1nc(-c2ccc3c(c2)CC(C)N3C(=O)C2CC2)c(C)s1 (stereo unspecified)	-14%	1%	-11%	1%	20*	65*
Cc1cccc(NC(=O)CN2CCN(C(=O)c3cccc(-n4cnnn4)c3)CC2)c1C	?	.	?	1%	.	.
Cc1cc2cc(CN(CCCN3CCOCC3)C(=O)NC3CCCCC3)c(=O)[nH]c2cc1C	4.7µM*	-6%	240%	-1%	-2	-4
Cc1c(C(=O)Nc2cccnc2)oc2ccc(Br)cc12	31%	-32%	15%	-11%	34*	75*
CCN(C(=O)COC(=O)CC1CCCCC1)c1c(N)n(Cc2ccccc2)c(=O)[nH]c1=O	?	.	?	2%	.	.
Cc1cccc(N=C2NC(=O)/C(=C/c3cccs3)S2)c1	-22%	19%	-17%	-6%	34*	+
COc1ccc(C2=NS(=O)(=O)N(C)C(C(=O)NCc3ccccn3)=C2)cc1OC	4%	5%	8%	-5%	2	-2
Cc1ccc(N(C(=O)Cn2nnc(-c3ccc(F)cc3)n2)C(C(=O)NC(C)(C)C)c2ccncc2)cc1 (stereo unspecified)	4.7µM*	7%	-4%	0%	10	13
[N-]=[N+]=NCC(=O)c1c[nH]c(=O)[nH]c1=O	.	-10%	.	.	.	.
CCOc1ccccc1N1CCN(CC(=O)NCCc2ccc(S(N)(=O)=O)cc2)CC1	?	.	-1%	2%	1	-9
CCOC(=O)c1csc(NC(=O)c2ccc(C#N)cc2)n1	47%	.	60%	-1%	-1	14
SMILES	Pf growth 48h	NS1 function inh	Pf growth 96h	SARS PLpro yeast	CHX counter	Shiga toxin inh
CCOc1cccc(C2/C(=C(/O)c3ccc4c(c3)CC(C)O4)C(=O)C(=O)N2Cc2cccnc2)c1 (stereo unspecified)	?	-20%	?	21%	3	13
Cc1ccc(N2C(=O)c3ccc(C(=O)N4CCN(c5ccccc5F)CC4)cc3C2=O)cc1	5%	?	9.3µM*	14%	-3	-11
Cc1ccc(C(=O)O)cc1NC(=S)NC(=O)Cc1ccccc1	-7%	0%	46%	10%	-3	-10
Cc1nc(NC(=S)NC(=O)c2cncc(Br)c2)ccc1Br	38%	3%	35%	0%	1	10
Fc1ccc(NC(=S)Nc2ccc(Cl)cc2Cl)cc1	29%	-6%	23%	1%	22*	8
CN(C)c1cccc(C(=O)N2CCCC(CCC(=O)NCc3ccccc3F)C2)c1 (stereo unspecified)	3.3µM*	-5%	?	-5%	30*	16
CCc1ccc(N=C2NC(=O)CS2)cc1	?	-1%	9.3µM*	-5%	-3	.
CS(=O)(=O)Nc1ccc(C2=NN(C(=O)c3cccc(F)c3)C(c3cccs3)C2)cc1 (stereo unspecified)	?	?	12%	-1%	-4	-5
Cc1ccc(S(=O)(=O)NCCNC(=O)c2ccc(C)nc2)cc1	0%	3%	4%	1%	-4	-22
N#Cc1c(N2C(=O)Nc3ccccc3N2O)sc2c1CCCCCC2	-25%	-5%	9.3µM*	16%	-2	-13
Cc1nnc(SCc2cc(=O)[nH]c(/N=C(\N)Nc3ccccc3)n2)s1	-18%	-3%	?	0%	-1	-11
CC1CN(S(=O)(=O)c2cccc(C(=O)OCC(=O)NCc3ccccc3)c2)CC(C)O1 (stereo unspecified)	?	.	?	0%	.	.
Cc1csc2nc(CN3CCN(CC(=O)N(C)C)CC3)cc(=O)n12	22%	-1%	23%	2%	-1	-8
Nc1cc(N)nc(SCC(=O)NCc2ccc3c(c2)OCO3)n1	.	.	.	2%	.	.
CCOc1ccc(NC(=O)c2ccc(-n3cccn3)nc2)cc1	-8%	.	103%	-1%	1	-8
c1ccc(-c2cn(CC3CCCCC3)nn2)cc1	31%	-37%	182%	-10%	37*	45*
COc1ccc(C(=O)N(Cc2ccco2)Cc2cccs2)cc1	.	.	.	.	1	2
Cc1cc(NC(=O)COC(=O)c2cnccn2)ccc1Br	.	.	.	0%	.	.
CC(C)=C1C2CCC1C1C(=O)N(c3nc(-c4ccccc4)c(C)s3)C(=O)C21 (stereo unspecified)	-5%	3%	2%	8%	2	9
CC(C1CC2CCC1C2)n1c(-c2cccs2)n[nH]c1=S (stereo unspecified)	?	-49%	-23%	-3%	-2	9
O=c1cc(-c2ccccc2)nc(SCCOc2ccccc2Cl)[nH]1	7%	2%	7.4µM*	0%	-4	24
COc1ccc(NC(NC(=O)c2ccc(OC)cc2)C(Cl)(Cl)Cl)cc1 (stereo unspecified)	?	-2%	4.1µM*	-1%	1	-19
CCN(C(=O)c1cc2cccc(OC)c2oc1=O)c1ccccc1	-7%	6%	-26%	4%	53*	168*
COc1cccc(-c2csc(N3CCN(C(=S)Nc4cccc(C)c4)CC3)n2)c1	?	?	?	-1%	18*	41
COc1ccc(N2C(=O)CCC(C(=O)N3CCN(c4ccccn4)CC3)C2c2ccc(F)cc2)cc1 (stereo unspecified)	-15%	.	-13%	-3%	-1	-5
COc1ccc(C(C)=O)cc1CSc1nnc(-c2ccncc2)o1	?	-7%	4.1µM*	-2%	-2	-7
O=C(c1ccccc1)N1CCN(C(=O)c2nn3c(C(F)(F)F)cc(-c4ccco4)nc3c2Br)CC1	10µM*	3%	0%	0%	3	18
N#CC1=C(N)Oc2ccc3ccc(O)cc3c2C1c1ccsc1 (stereo unspecified)	-19%	0%	?	-5%	-1	-14
